SMARCA2 activ: increases SMARCA2 function in MMTV reporter cells; actives 1% (n = 370,000); activation, % at 9.1 µM; MG213 cells, MMTV-luciferase reporter, dexamethasone, overnight; in the data active = activation above about 7.8%;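 note: 0% = vehicle wells and 100% = reference activator wells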
ssDAF12 agonist: activates DAF-12 receptor from parasite S. stercoralis; HEK293 ssDAF-12/GRIP1 lit1-tk-luc reporter, luminescence; % of 3 µM dafachronic acid response; AID 652126; actives 1% (n = 370,000); activation, % at 6.8 µM;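 active = activation above the mean over all tested compounds plus 3 SD, cut at about 0.9% in these data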;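 note: 0% = DMSO-only wells and 100% = 3 µM delta7-dafachronic acid wells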
hcDAF12 agonist: activates DAF-12 receptor from parasite H. contortus; HEK293 hcDAF-12 lit1-tk-luc reporter, luminescence; 0% DMSO, 100% Δ7-dafachronic acid; activation, % at 6.8 µM; actives 1.4% (n = 370,000); AID 652067;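 active = activation above the mean of all tested compounds plus 3 SD, cut at about 5.5% in these data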;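 note: 100% = response to 3 µM Δ7-dafachronic acid high control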
DAX1 inh-1: NR0B1 (DAX1) inhibition | HEK293 Gal4-DAX1 luciferase reporter, luminescence | P51843 | inhibition, % at 6.75 µM | actives 0.99% (n = 340,000);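 active = inhibition above the mean over all tested compounds plus 3 SD, cut at about 4.2% in these data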;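 note: 0% = DAX1-transfected cells with DMSO and 100% = empty-vector control cells with DMSO; inhibition shows as a rise in luminescence from relieved DAX1 repression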
Target sequence (P51843 207-470 limits assumed): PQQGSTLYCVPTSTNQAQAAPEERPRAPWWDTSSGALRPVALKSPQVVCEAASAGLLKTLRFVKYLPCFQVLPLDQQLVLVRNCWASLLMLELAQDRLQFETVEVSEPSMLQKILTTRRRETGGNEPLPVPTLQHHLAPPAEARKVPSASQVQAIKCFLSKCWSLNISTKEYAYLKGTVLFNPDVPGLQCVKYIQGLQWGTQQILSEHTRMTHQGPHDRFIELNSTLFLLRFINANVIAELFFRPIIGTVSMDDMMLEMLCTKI
DAX1 inh-2: DAX1 (NR0B1) inhibition, primary screen; actives 1.1% (n = 370,000); inhibition, % at 6.8 µM; HEK293T StAR-luciferase reporter, SF-1/DAX-1 repression relief;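 active = inhibition above the mean over all tested compounds plus 3 SD, cut at about 3.6% in these data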;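 note: 0% = DAX-1 cells with DMSO and 100% = cells lacking DAX-1 with DMSO; higher inhibition means more luminescence from relief of DAX-1 repression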
hgDAF12 agonist: agonists of H. glycines DAF-12 nuclear receptor | actives 1.8% (n = 370,000) | HEK293 GAL4-hgDAF12 UAS-luciferase reporter, agonist luminescence; normalized to butyrate control | activation, % at 6.8 µM;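 active = activation above a cutoff set at the mean of all screened compounds plus 3 SD, cut at about 10% in these data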;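 note: 0% = DMSO wells and 100% = sodium butyrate wells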
hgDAF12 conf: confirmation of H. glycines DAF-12 agonists; activation, % at 6.8 µM; HEK293 GAL4-hgDAF12 luciferase reporter, agonist mode; percent of butyrate response; shares compounds with hgDAF12 agonist; AID 743050; actives 80% (n = 3,300);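 active = mean activation over triplicate wells above the hit cutoff derived from the earlier primary screen, cut at about 11% in these data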;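 note: 0% = DMSO low control and 100% = 2 mM sodium butyrate high control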
LXR ag 2: counter-screen for DAF-12 agonists: agonists of human LXR-beta | shares compounds with hgDAF12 agonist | HEK293 Gal4-LXR luciferase reporter, 24 h | activation, % at 6.8 µM | 3,300 tested, under 10 active | AID 743051;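 active = mean activation of the triplicate above a set limit carried over from the primary screen, none filed active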
Starred values were filed as active, the others as inactive; . = no result shown. In the library only some 4.8% were active in any assay of this set; here they are far more common.

SMILES	SMARCA2 activ	ssDAF12 agonist	hcDAF12 agonist	DAX1 inh-1	DAX1 inh-2	hgDAF12 agonist	hgDAF12 conf	LXR ag 2
COc1ccccc1/C=C/CN1CCSCC1	-2	-1	-1	0	0	16*	0	0
CC1(C)CC(=O)c2cc(N=C/C(C(=O)c3ccccc3)=C(\O)c3ccccc3)c(=O)oc2C1	1	0	1	5.1*	1	14*	7	0
Cc1cccc(OCC(=O)N2CCN(C(=O)Cc3ccccc3)CC2)c1	3	-1	0	0	-1	-1	.	.
CCOc1ccc(C(=O)Nc2ccc3[nH]ncc3c2)cc1	5	0	5	-2	2	16*	15*	1
CCCCN1C(=O)C(=O)N(c2ccccc2)C1=S	2	0	4	2	4.1*	16*	14*	1
Cc1cccc(NC(=O)CSc2nccn2Cc2ccco2)c1	4	-1	2	2	3.9*	14*	13*	1
O=C(Nc1ccc(N2CCN(C(=O)c3ccco3)CC2)cc1)c1ccc(F)cc1	-2	-1	-1	0	-1	-2	.	.
CC(=O)Nc1cccc(-c2csc(Nc3ccc(Cl)cn3)n2)c1	3	0	2	5.9*	3.8*	13*	13*	1
CCOC(=O)COc1ccccc1C(=O)c1cnn(-c2ccccc2)c1	0	0	4	0	0	14*	5	0
COc1cccc(C(=O)Nc2ccc(C3CC3(Cl)Cl)cc2)c1 (stereo not given)	5	1.2*	2	0	3	19*	18*	1
O=c1c(-c2ccc3c(c2)OCCO3)coc2cc(OC3OC(CO)C(O)C(O)C3O)ccc12 (stereo not given)	4	0	5.8*	1	4	17*	14*	1
CN1CCN(C(=O)/C(=C\c2cccnc2)NC(=O)c2cccc(Br)c2)CC1	0	-1	-1	0	0	1	.	.
Cc1ccnc(NC(=O)c2ccc(OCc3c(C)noc3C)cc2)c1	6	-1	0	1	4.2*	14*	6	0
Cc1cccc(C(=O)N/N=C/c2coc3ccccc3c2=O)c1	-4	0	1	0	1	1	.	.
O=C(Nc1nnc(-c2ccccc2Cl)s1)c1ccccc1F	-1	-1	1	2	1	1	.	.
O=C(N/N=C/c1ccccc1)c1n[nH]c2c1CCCC2	7	1.1*	2	-1	3	17*	16*	1
O=c1[nH]c(C(F)(F)F)nc2c1nc1n2CCC1	3	0	1	0	0	3	.	.
Cc1cccc(Nc2n[nH]c(=S)s2)c1C	-2	-1	2	0	0	0	.	.
COc1ccc(C(=O)N/N=C/c2c[nH]c3ccccc23)cc1	-1	0	3	3	0	4	.	.
O=C(Nc1ccc(F)cc1)C(c1ccncc1)N1CCN(C(=O)c2ccco2)CC1 (stereo not given)	8	0	-1	.	1	2	.	.
CCc1ccc(NC(=O)CSc2ccccn2)cc1	7	-1	3	2	1	14*	6	0
Cc1ccc(SCCSc2nc(N)cc(=O)[nH]2)cc1	-4	-2	0	0	0	-2	.	.
O=c1c2c(-c3ccccc3)csc2nc2c3ccccc3c(NCCN3CCOCC3)nn12	5	-2	1	0	0	1	.	.
COC(=O)CC1C(=O)NCCN1C(=S)Nc1cccc(C)c1 (stereo not given)	-2	-1	0	-1	-1	1	.	.
C(=C\c1ccccc1)/C=N/Nc1nc2ccccc2[nH]1	5	0	3	-1	1	15*	17*	1
SMILES	SMARCA2 activ	ssDAF12 agonist	hcDAF12 agonist	DAX1 inh-1	DAX1 inh-2	hgDAF12 agonist	hgDAF12 conf	LXR ag 2
CCCCN1CC(COCc2ccccc2)Oc2cccc(OCCN3C(=O)[C@@H]4[C@H](C3=O)C3C=C[C@H]4C3)c2S1(=O)=O (stereo not given in full)	-6	-1	-1	-3	-2	-6	.	.
O=C(NCCc1ccccc1)c1ccc(NC(=O)C2CC2)cc1	1	0	1	1	3	14*	7	0
COc1ccccc1C(=O)N/N=C(\C)CC(=O)Nc1ccc2c(c1)OCCO2	0	1	2	-2	0	3	.	.
CC(=O)Nc1cccc(NC(=O)c2ccc(COc3ccccc3)cc2)c1	7	0	3	1	2	13*	17*	1
Cc1ccc(NC(=S)NC(=O)C2CCC2)cc1C	5	0	5	1	1	14*	11*	0
O=C(CSCC(=O)N1CCCCC1)Nc1nc(-c2ccc(Cl)s2)cs1	0	-1	5	0	-1	7	.	.
Cc1ccc(NC(=O)CNc2ccc(N3CCOCC3)cc2)cc1S(=O)(=O)N(C)C	-3	-2	1	0	-1	5	.	.
COc1ccc(NC(=O)Nc2cccc(C)n2)cc1	2	-1	2	2	2	17*	12*	0
COc1ccc(-c2cc(=Nc3c(C)n(C)n(-c4ccccc4)c3=O)c3ccccc3o2)cc1	1	1	6.0*	5.3*	3	19*	12*	0
O=C1CN(c2ccc(F)cc2)C(=S)N1c1ccccc1	-2	0	2	-1	0	5	.	.
OCc1ccc(N=Nc2ccccc2)cc1	3	0	3	3	2	13*	17*	1
NC(=O)c1ccc(NC(=O)CN2CCN(S(=O)(=O)c3ccc4ccccc4c3)CC2)cc1	-5	-2	0	-1	-1	0	.	.
Cc1c(O)cc2c(c1O)C(=O)CC(c1ccc(O)cc1)O2 (stereo not given)	-1	-1	3	-2	0	-1	.	.
COC(=O)[C@H](CCSC)NC(=O)Nc1ccc(C)cc1C	-3	-2	-1	0	0	3	.	.
Cc1ccc(C(=O)Nc2nc(C)c(C(=O)Nc3ccc4c(c3)CCC4)s2)cc1	4	1.3*	3	0	0	17*	17*	0
COc1ccc(CNC(=O)Cn2ccc(N)nc2=O)cc1	-1	-1	-1	2	0	1	.	.
Cc1ccc(-c2nc(C=Nc3ccccc3)c(O)o2)cc1	7	-1	1	1	1	7	.	.
CNc1cncc(-c2ccc(O)cc2)n1	-1	-1	1	.	2	4	.	.
O=C(CSc1ccc(F)cc1)Nc1ccc(Br)cc1	3	-1	1	2	0	16*	12*	0
[O-]/[N+](=C\C=C\c1ccccc1)c1ccccc1	3	0	4	3	1	14*	14*	0

Screening data as filed in PubChem.
